This is part of a sample that, as a whole, favours compounds with a hit. Of some 83,000 tested, about 20% had one in any assay.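 Results are percent growth after 48 hours of single-concentration exposure. 100 means growth as in untreated cells, lower positive values show inhibition; negative values down to -100 show cell death.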 A number with no mark means an inactive call. The source made the active and inactive calls. The calls were made as follows: active = growth percent below 10; inactive = the rest.
Assays:
Assay in all cases: NCI-60 one-dose screen, 48 h (100 = growth as untreated, 0 = no growth, -100 = all killed)
Conditions in all cases: 10 µM unless noted
HCT-15 colon = system: HCT-15 colon
HT29 colon = system: HT29 colon
SNB-75 CNS = system: SNB-75 CNS
SNB-19 CNS = system: SNB-19 CNS
U251 CNS = system: U251 CNS
PC-3 prostate = system: PC-3 prostate
SK-MEL-5 melanoma = system: SK-MEL-5 melanoma
UACC-62 melanoma = system: UACC-62 melanoma
LOX IMVI melanoma = system: LOX IMVI melanoma
SK-MEL-28 melanoma = system: SK-MEL-28 melanoma
SK-MEL-2 melanoma = system: SK-MEL-2 melanoma
EKVX NSCLC = system: EKVX NSCLC
SN12C renal = system: SN12C renal
UO-31 renal = system: UO-31 renal
TK-10 renal = system: TK-10 renal
ACHN renal = system: ACHN renal
CAKI-1 renal = system: CAKI-1 renal
A498 renal = system: A498 renal
CCRF-CEM leukemia = system: CCRF-CEM leukemia
MOLT-4 leukemia = system: MOLT-4 leukemia

SMILES	growth (HCT-15 colon)	growth (HT29 colon)	growth (SNB-75 CNS)	growth (SNB-19 CNS)	growth (U251 CNS)	growth (PC-3 prostate)	growth (SK-MEL-5 melanoma)	growth (UACC-62 melanoma)	growth (LOX IMVI melanoma)	growth (SK-MEL-28 melanoma)	growth (SK-MEL-2 melanoma)	growth (EKVX NSCLC)	growth (SN12C renal)	growth (UO-31 renal)	growth (TK-10 renal)	growth (ACHN renal)	growth (CAKI-1 renal)	growth (A498 renal)	growth (CCRF-CEM leukemia)	growth (MOLT-4 leukemia)
NC(N)=Nc1ccc(Oc2cccc(Nc3ccc(Br)c(C(F)(F)F)c3)c2)cc1	69.9%	11.5%	27.1%	-15.9% (active)	-78.9% (active)	1.98% (active)	22.5%	7.23% (active)	-97.1% (active)	58.3%	35.6%	25.5%	-21.3% (active)	75.2%	54.9%	68.3%	39.8%	0.698% (active)	3.83% (active)	9.79% (active)
O=C(Nc1nc2ccc([N+](=O)[O-])cc2s1)Nc1ccccc1Br	24.3%	44.9%	77.3%	20.5%	10.6%	3.13% (active)	-3.21% (active)	32.3%	44.8%	48.8%	48.1%	35.3%	23.4%	43.4%	81.1%	47.3%	64.1%	21.4%	37.6%	27.1%
CCCCCCCn1cc2c(NCCc3ccccc3)ncnc2n1	95.6%	118%	90.6%	90.4%	96.1%	92.8%	99.6%	74.2%	117%	101%	127%	84.8%	93.4%	71.2%	119%	95.1%	78.7%	95.3%	96.2%	95.4%
CCn1c(SCC(=O)Nc2cccc(C(=O)/C=C/c3ccccc3Cl)c2)nc2ccccc2c1=O	55.2%	67.1%	89.5%	82.3%	73.4%	75.4%	93.5%	79.9%	27.6%	98.3%	110%	85.8%	88.4%	68%	125%	97%	84.6%	94%	77.8%	93.2%
O=S(=O)(NCCNc1nccc(-n2cnc3ccccc32)n1)c1ccc(C(F)(F)F)cc1	60.7%	68%	46.8%	69.8%	69.6%	45.5%	8.48% (active)	42.4%	57.4%	77.2%	67.8%	34.7%	72.5%	39.9%	63.4%	60.8%	43.1%	56.6%	57.6%	45.2%
COc1cc(-c2ccc3ncnc(NCc4ccccc4)c3c2)cnc1OC	68.2%	64.5%	-17.8% (active)	74.4%	81.7%	31.7%	70.8%	47.1%	41.2%	63.2%	76.5%	6.53% (active)	27.2%	17.7%	-11.7% (active)	19.9%	6.95% (active)	-48.8% (active)	54.8%	32.1%
Cc1ccc(-c2cc3nc(C(Cl)Cl)nc(C)n3n2)cc1	109%	104%	129%	104%	108%	98.1%	98.2%	99.6%	96.8%	105%	110%	92.3%	113%	80.9%	166%	87.4%	96.4%	132%	98.4%	103%
CS(=O)(=O)Nc1cc(-c2ccc3ncc(C#N)c(NCc4ccccc4F)c3c2)cnc1Cl	8.34% (active)	11%	26.3%	12.8%	11.5%	6.54% (active)	-93.6% (active)	-20.7% (active)	-41.9% (active)	5.71% (active)	-52.3% (active)	0.584% (active)	16.8%	4.65% (active)	-11.1% (active)	10.9%	-8.09% (active)	-42.9% (active)	13.3%	-15.8% (active)
Cc1ccc(-c2cc3nc(C(Cl)Cl)nc(-c4ccco4)n3n2)cc1	14.9%	0.475% (active)	66.8%	8.51% (active)	1.02% (active)	4.32% (active)	90.1%	37.9%	92.2%	5.86% (active)	83.2%	5.4% (active)	66.4%	33.6%	29.2%	-19.9% (active)	-5.91% (active)	-29.1% (active)	89.3%	94.2%
O=C(CN1CCN(c2cc(=O)n(-c3ccccc3)c3ccccc23)CC1)Nc1nc(-c2ccc(Cl)cc2)cs1	39.7%	63.8%	67.5%	64%	63.8%	35%	5.1% (active)	61.5%	58.4%	69.2%	75.6%	42.7%	74.1%	29.5%	62.4%	55.1%	49.6%	40.7%	50.7%	29%
N/C(=N\C(N)=N\c1nc2ccccc2s1)c1ccncc1Cl	33%	18.8%	7.82% (active)	38.2%	31.8%	29.5%	39.2%	28%	41.3%	58.3%	35.3%	52.7%	35.8%	34.6%	129%	37.7%	37.5%	65.3%	10.7%	23.9%
CC(=O)c1cc(C(=O)N2c3ccccc3Sc3ccccc32)n2ccc3ccccc3c12	29.2%	14.8%	34.6%	49.1%	37.8%	37.6%	37.3%	21.4%	41.4%	62.7%	-77.5% (active)	61.3%	67.6%	42.8%	98.4%	42.5%	39.8%	12.9%	28%	49.1%
CC(=O)c1ccc(Nc2nc(SCC(C)C)nc(-c3ccc(F)cc3)c2C#N)cc1	104%	107%	125%	112%	104%	108%	101%	108%	112%	108%	109%	114%	110%	115%	123%	104%	115%	117%	107%	107%
CCN1CCN(C(=O)[C@]23CCC(C)(C)C[C@H]2C2=CC[C@@H]4[C@@]5(C)Cc6c([nH]c7ccccc67)C(C)(C)[C@@H]5CC[C@@]4(C)[C@]2(C)CC3)CC1	79.6%	88.3%	87.3%	91.9%	83.1%	75.3%	97.3%	94.8%	76%	95.5%	104%	90%	81.7%	75.8%	119%	85%	65%	97.5%	80%	
COc1ccc(OC)c(-c2nc(SCC(=O)c3ccc(Br)cc3)nc(Nc3ccc(S(N)(=O)=O)cc3)c2C#N)c1	22.1%	27.2%	22.1%	49.9%	37.6%	35.3%	56.1%	42.7%	32.6%	57.7%	30.4%	63.7%	49.1%	59.2%	96.3%	55.9%	34.4%	26.4%	35.4%	28.5%

Reference: PubChem BioAssay (NCI)
